Active and inactive are the calls of the source.
Legend:
[1] = system: PRMT1 (protein arginine N-methyltransferase 1); assay: small molecules binding arginine methyltransferase PRMT1 – biochemical, small-molecule microarray, 635 nm fluorescence, primary screen (AID 1088); details: higher = more signal;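 note: binding of Prmt1 protein to compounds spotted on small-molecule microarray slides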
[2] = growth effects on S. cerevisiae YJM789 – YJM789 clinical isolate, OD600, 24 h, basal, primary screen (AID 1089); details: higher = more signal, called active from +8 up or from −8 down;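 note: growth of clinical yeast isolate S. cerevisiae YJM 789 seeded 1000 cells per well; test concentration not given here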
[3] = S. pombe growth modifiers, basal conditions – strain 972, OD600, 24 h, no modulator, primary screen (AID 1090);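 note: basal condition with compound alone and no growth modifier present; test concentration not given here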; details: S. pombe 972 growth, higher = more signal, called active from +8 up or from −8 down
[4] = budding yeast growth modifiers under rapamycin – strain BY4716, OD600, 96 h, primary screen (AID 1091); note: test concentration not given here; details: S. cerevisiae BY4716 + rapamycin, higher = more signal, called active from +8 up or from −8 down
[5] = target: Torsin-1A-interacting protein 2 (Homo sapiens) (UniProt Q8NFQ8); assay: small molecules binding lysate-expressed LULL1 – cell lysate, human LULL1 lysate, 635/667 nm fluorescence, primary screen (AID 1092); details: small-molecule microarray, hLULL1 lysate binding, 635 nm fluorescence; higher = more signal;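 note: probe is lysate of COS7 cells overexpressing human LULL1; score merges per-feature 667 nm fluorescence with signal-to-noise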
[6] = optical density change of DRC41 E. coli – strain DRC41, OD650, 24 h, E. coli filamentation project, primary screen (AID 1093);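 note: MC1000 strain lacking acrAB efflux and sulA so SOS filamentation is blocked; test concentration not given here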; details: E. coli DRC41 growth, higher = more signal, called active from +8 up or from −8 down
[7] = probe aLefty2 binding to arrayed compounds – biochemical, biotinylated probe, 635/667 nm fluorescence, primary screen (AID 1094); details: small-molecule microarray, higher = more signal;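 note: score merges spot fluorescence near 667 nm with spot signal-to-noise ratio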
[8] = system: Noggin (protein binding on small-molecule microarray); assay: small molecules binding Noggin protein – biochemical, 635/667 nm fluorescence, primary screen (AID 1095); details: 635 nm fluorescence, higher = more signal;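 note: score merges 667 nm feature fluorescence with signal to noise over triplicate slides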
[9] = target: Neurogenic locus notch homolog protein 3 (Homo sapiens) (UniProt Q9UM47); assay: small molecules binding NOTCH3 protein – biochemical, 635/667 nm fluorescence, primary screen (AID 1096); details: small-molecule microarray, 635 nm fluorescence, higher = more signal
[10] = probe aEGFR binding to arrayed compounds – biochemical, biotinylated probe, 635/667 nm fluorescence, primary screen (AID 1097); details: small-molecule microarray, higher = more signal;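 note: probe is a biotinylated anti-EGFR antibody binding compounds printed on slides; score combines fluorescence near 667 nm and signal to noise of each spot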
[11] = system: Plasmodium falciparum Sir2 (PF13_0152, Sir2A); assay: Plasmodium falciparum Sir2A binding compounds – biochemical, small-molecule microarray, 635 nm fluorescence, primary screen (AID 1098); details: fluorescence 635 nm, higher = more signal;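 note: score merges spot fluorescence intensity with its signal-to-noise ratio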
[12] = probe aDKK1 binding to arrayed compounds – biochemical, biotinylated probe, 635/667 nm fluorescence, primary screen (AID 1099); details: small-molecule microarray, higher = more signal;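 note: score merges 667nm spot fluorescence with signal to noise across triplicate slides; reference of the scale not given here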
[13] = probe aCHRDL2 binding to arrayed compounds – biochemical, biotinylated probe, 635/667 nm fluorescence, primary screen (AID 1100); details: small-molecule microarray, higher = more signal
[14] = change in splice reporter luminescence, either direction, cell-based, HEK293, spliceosome inhibition project, primary screen (AID 1101); details: HEK293 splicing luciferase reporter, 24 h, higher = more signal, called active from +8 up or from −8 down;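 note: HEK293 cells carrying a splicing-competent luciferase reporter gene; test concentration not given here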
[15] = target: Fibroblast growth factor 10 (Homo sapiens) (UniProt O15520); assay: compounds binding fibroblast growth factor 10 – biochemical, small-molecule microarray, 635 nm fluorescence, primary screen (AID 1102); details: FGF10 binding, fluorescence 635 nm, higher = more signal
[16] = system: glycogen synthase kinase-3 (GSK3A per assay name; protocol says GSK3B); assay: compounds binding glycogen synthase kinase-3 – biochemical, small-molecule microarray, 635 nm fluorescence, GSK3A, primary screen (AID 1103); details: fluorescence 635 nm, higher = more signal; note: the record names both GSK3A and GSK3B
[17] = target: Epidermal growth factor receptor (Homo sapiens) (UniProt P00533); assay: compounds binding epidermal growth factor receptor – biochemical, small-molecule microarray, 635 nm fluorescence, primary screen (AID 1104); details: EGFR binding, higher = more signal;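 note: score merges 667 nm emission intensity with spot signal to noise over triplicate slides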
[18] = target: Follistatin-related protein 3 (Homo sapiens) (UniProt O95633); assay: compounds binding follistatin-related protein 3 – biochemical, small-molecule microarray, 635 nm fluorescence, primary screen (AID 1105); details: FSTL3 binding, higher = more signal;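 note: score merges emission near 667 nm and signal to noise per printed spot across three slides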
[19] = target: Dickkopf-related protein 1 (Homo sapiens) (UniProt O94907); assay: small molecules binding DKK1 protein – biochemical, small-molecule microarray, 635 nm fluorescence scan, primary screen (AID 1106); details: higher = more signal;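 note: score merges emission near 667 nm with signal to noise over three replicate slides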
[20] = system: Inhibin beta A chain (activin A); assay: small molecules binding activin A – biochemical, small-molecule microarray, 635 nm fluorescence scan, primary screen (AID 1107); details: INHBA, higher = more signal;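 note: mouse activin A protein probed at 4.33 µg/mL on printed slides; score merges bound-protein fluorescence near 667 nm with spot signal-to-noise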

Follistatin-related protein 3 (Homo sapiens), sequence (O95633 whole entry, looked up): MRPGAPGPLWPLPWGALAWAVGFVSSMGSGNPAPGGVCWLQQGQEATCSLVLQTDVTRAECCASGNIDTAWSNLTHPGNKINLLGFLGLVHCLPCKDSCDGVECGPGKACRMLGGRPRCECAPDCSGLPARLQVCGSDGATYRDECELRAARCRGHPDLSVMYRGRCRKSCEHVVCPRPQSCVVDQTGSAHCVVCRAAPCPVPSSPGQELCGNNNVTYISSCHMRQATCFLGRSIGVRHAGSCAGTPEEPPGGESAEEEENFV
Epidermal growth factor receptor (Homo sapiens), sequence (P00533 whole entry, looked up): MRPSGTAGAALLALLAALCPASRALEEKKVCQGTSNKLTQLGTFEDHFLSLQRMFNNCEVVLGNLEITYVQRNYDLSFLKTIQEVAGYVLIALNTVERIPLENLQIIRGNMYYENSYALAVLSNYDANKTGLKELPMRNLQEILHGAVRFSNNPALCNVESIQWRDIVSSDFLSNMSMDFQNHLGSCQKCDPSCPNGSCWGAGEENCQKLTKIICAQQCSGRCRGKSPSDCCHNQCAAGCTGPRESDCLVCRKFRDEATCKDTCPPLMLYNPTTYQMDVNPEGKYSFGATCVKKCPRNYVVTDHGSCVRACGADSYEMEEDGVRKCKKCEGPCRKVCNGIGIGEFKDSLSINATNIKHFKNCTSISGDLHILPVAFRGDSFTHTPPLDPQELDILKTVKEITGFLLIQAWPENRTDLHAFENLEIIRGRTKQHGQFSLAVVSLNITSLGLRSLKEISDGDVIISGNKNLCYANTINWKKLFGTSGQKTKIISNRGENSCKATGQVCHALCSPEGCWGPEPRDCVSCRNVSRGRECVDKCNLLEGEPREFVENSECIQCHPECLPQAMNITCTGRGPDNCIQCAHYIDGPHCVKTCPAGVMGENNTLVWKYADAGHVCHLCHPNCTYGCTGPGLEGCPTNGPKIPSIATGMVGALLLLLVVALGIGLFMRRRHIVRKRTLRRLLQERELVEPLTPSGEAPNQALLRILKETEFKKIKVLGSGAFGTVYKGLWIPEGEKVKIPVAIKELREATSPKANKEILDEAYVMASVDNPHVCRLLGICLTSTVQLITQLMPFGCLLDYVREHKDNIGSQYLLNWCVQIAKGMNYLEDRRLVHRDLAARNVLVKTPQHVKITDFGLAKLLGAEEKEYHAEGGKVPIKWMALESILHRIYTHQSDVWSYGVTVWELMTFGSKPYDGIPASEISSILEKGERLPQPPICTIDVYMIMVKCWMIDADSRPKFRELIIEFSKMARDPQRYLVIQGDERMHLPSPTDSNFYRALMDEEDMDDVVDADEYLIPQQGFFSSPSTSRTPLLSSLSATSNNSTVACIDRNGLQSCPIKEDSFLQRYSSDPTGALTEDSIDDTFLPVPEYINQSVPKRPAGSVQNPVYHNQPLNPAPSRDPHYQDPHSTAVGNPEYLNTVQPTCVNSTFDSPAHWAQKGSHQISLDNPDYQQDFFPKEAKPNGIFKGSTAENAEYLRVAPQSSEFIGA
Neurogenic locus notch homolog protein 3 (Homo sapiens), sequence (Q9UM47 whole entry, looked up): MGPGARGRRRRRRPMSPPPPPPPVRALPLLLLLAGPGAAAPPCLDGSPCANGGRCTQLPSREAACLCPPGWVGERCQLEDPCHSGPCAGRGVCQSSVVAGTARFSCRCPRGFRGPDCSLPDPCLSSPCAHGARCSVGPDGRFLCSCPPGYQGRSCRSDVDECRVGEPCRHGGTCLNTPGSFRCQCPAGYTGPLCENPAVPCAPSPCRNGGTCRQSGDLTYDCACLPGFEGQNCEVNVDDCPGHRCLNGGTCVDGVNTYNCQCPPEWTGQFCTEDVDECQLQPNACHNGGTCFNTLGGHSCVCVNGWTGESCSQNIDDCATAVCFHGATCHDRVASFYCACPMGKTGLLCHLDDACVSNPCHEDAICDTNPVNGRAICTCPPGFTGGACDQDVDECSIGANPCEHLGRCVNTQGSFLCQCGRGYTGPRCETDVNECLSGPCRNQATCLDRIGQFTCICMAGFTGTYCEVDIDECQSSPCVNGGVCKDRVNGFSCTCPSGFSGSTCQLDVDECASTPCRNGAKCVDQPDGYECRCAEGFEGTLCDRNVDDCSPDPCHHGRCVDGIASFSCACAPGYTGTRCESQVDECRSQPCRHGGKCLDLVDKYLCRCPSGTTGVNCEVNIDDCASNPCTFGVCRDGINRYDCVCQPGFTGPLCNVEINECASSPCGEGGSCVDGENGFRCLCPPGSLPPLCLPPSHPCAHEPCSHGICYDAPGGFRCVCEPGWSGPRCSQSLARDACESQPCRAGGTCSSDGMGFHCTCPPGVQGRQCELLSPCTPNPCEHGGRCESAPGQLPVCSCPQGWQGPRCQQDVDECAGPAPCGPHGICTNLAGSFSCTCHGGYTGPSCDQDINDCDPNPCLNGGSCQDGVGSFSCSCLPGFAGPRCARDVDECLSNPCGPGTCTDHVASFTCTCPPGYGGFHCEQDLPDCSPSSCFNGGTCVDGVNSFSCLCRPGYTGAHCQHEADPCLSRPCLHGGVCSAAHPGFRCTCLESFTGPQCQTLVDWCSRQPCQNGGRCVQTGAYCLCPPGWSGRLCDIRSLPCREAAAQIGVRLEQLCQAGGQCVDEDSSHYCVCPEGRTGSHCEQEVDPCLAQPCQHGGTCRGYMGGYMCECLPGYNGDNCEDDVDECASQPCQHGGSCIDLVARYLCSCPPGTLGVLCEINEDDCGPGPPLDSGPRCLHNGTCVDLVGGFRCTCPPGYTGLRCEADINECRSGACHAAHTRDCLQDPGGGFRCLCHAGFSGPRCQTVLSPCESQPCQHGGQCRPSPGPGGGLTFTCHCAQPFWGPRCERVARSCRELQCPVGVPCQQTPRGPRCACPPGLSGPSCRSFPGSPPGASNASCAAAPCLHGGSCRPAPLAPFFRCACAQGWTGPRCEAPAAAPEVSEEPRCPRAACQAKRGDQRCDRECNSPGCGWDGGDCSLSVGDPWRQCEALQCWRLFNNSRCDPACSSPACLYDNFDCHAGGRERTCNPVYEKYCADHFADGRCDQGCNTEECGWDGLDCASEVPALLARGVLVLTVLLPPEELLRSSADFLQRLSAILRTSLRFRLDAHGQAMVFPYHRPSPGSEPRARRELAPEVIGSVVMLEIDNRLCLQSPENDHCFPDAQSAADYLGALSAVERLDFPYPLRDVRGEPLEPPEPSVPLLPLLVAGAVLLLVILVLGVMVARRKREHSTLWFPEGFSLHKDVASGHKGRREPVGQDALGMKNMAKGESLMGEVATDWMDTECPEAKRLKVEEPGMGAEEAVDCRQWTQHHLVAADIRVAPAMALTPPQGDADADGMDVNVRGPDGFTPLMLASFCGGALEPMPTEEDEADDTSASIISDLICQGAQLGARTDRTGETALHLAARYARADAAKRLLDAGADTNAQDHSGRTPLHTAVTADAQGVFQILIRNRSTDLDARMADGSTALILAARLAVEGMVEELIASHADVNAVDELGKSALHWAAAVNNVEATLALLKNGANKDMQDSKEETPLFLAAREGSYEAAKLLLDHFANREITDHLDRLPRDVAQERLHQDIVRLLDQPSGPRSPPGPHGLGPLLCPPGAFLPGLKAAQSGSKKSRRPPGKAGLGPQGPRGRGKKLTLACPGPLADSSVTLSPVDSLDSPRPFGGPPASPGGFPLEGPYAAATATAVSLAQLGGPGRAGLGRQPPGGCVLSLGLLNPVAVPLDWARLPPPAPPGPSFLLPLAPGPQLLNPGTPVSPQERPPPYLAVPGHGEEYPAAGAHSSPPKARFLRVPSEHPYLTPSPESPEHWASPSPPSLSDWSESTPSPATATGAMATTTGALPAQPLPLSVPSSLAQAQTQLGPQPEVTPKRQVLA
Torsin-1A-interacting protein 2 (Homo sapiens), sequence (Q8NFQ8 whole entry, looked up): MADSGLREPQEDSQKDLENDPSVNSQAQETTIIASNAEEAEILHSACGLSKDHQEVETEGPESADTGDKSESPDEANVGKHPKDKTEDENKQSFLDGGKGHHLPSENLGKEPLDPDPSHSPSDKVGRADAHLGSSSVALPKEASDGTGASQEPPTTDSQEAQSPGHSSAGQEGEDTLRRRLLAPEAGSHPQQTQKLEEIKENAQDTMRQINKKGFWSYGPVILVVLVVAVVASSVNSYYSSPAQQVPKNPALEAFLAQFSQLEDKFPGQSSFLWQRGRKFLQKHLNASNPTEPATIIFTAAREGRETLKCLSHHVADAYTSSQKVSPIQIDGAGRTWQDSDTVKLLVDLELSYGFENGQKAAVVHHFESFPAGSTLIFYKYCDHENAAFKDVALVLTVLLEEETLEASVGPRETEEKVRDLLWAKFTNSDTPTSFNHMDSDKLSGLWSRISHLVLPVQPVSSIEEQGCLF
Dickkopf-related protein 1 (Homo sapiens), sequence (O94907 whole entry, looked up): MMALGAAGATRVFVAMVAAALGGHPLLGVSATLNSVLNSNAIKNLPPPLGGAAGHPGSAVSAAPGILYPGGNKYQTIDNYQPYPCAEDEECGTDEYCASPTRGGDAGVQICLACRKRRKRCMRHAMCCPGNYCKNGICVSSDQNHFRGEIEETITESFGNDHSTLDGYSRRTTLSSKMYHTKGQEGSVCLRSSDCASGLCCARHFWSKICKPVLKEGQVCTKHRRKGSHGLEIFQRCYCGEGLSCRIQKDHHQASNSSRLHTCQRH
Fibroblast growth factor 10 (Homo sapiens), sequence (O15520 whole entry, looked up): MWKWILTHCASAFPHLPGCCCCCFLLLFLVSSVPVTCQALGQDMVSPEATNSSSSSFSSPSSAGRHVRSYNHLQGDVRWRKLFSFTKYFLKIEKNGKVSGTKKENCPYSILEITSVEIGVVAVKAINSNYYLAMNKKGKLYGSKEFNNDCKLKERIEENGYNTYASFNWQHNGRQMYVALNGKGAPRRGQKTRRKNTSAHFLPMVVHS

Row | Structure (SMILES) | composite z-score [1] | z-score [2] | z-score [3] | z-score [4] | composite z-score [5] | z-score [6] | composite z-score [7] | composite z-score [8] | composite z-score [9] | composite z-score [10] | composite z-score [11] | composite z-score [12] | composite z-score [13] | z-score [14] | composite z-score [15] | composite z-score [16] | composite z-score [17] | composite z-score [18] | composite z-score [19] | composite z-score [20]
1 | COCCCNC(=O)[C@@]1(Sc2ccc(C)cc2)CC(=O)N(C2CCCCC2)[C@@H]1c1ccc(CO)cc1I | 1.54 | -1.9 (inactive) | -0.128 (inactive) | 0.0267 (inactive) | 2.81 | 0.331 (inactive) | -0.0333 | 0.451 | 1.04 | 0.0944 | 1.06 | 0.79 | 0.629 | -0.924 (inactive) | 1.01 | 1.28 | 0.549 | 1.38 | 0.216 | -0.148
2 | O=C1C2C=CC(C(O)c3cccs3)N(Nc3ccccc3)C2C(=O)N1c1ccccc1 (stereo not given) | -0.435 | 0.521 (inactive) | -0.175 (inactive) | 0.231 (inactive) | 3.11 | 0.0249 (inactive) | -0.0329 | -0.448 | 0.365 | -0.0583 | 0.695 | 0.742 | 0.467 | -0.145 (inactive) | 0.0597 | -0.828 | 0.0148 | -0.03 | 0.034 | 1.42
3 | C=CCC(OC(C)=O)[C@@H]1[C@@H](N(Cc2cccc3ccccc23)C(=O)c2cccc3ccccc23)c2cc(OCCCO)ccc2N1C(=O)Cc1ccc2ccccc2c1 (stereo not given in full) | -0.254 | -0.796 (inactive) | 0.0827 (inactive) | -1.45 (inactive) | -0.0809 | -0.225 (inactive) | -0.193 | 0.0493 | 0.002 | -0.0675 | -0.181 | -0.177 | 0.551 | 0.341 (inactive) | -0.0715 | -0.0273 | -0.117 | 0.246 | -0.394 | 1.48
4 | CCCCC(O)C1C=CC2C(=O)N(C)C(=O)C2N1Nc1ccccc1 (stereo not given) | 0.24 | 0.763 (inactive) | 0.555 (inactive) | 1.99 (inactive) | 3.13 | -1.26 (inactive) | -0.013 | -0.649 | 0.51 | -0.143 | 0.236 | 0.304 | 0.411 | 0.94 (inactive) | 0.191 | -0.0703 | -0.319 | 0.0934 | -0.8 | 1.24
5 | C=CCNC(=O)[C@H]1[C@@H]2C(=O)O[C@@H](c3ccccc3)[C@@H](c3ccccc3)N2[C@@H](c2ccccc2OCCO)[C@]12C(=O)N(C(=O)OCCOC)c1ccccc12 | 1.51 | 1.5 (inactive) | 2.05 (inactive) | 5.15 (inactive) | 2.78 | -0.513 (inactive) | -0.196 | 0.786 | 1.12 | -0.0828 | 1.58 | 0.125 | 0.0274 | -1.24 (inactive) | 1.08 | 1.28 | 0.341 | 0.616 | 0.239 | -0.101
6 | CN(C)CCCC[C@@H]1NC(=O)[C@@H]2C[C@H](C(=O)NCCCCCCNC(=O)CS)[C@H](c3cccc(OCCO)c3)N2C1=O | 1.39 | -0.283 (inactive) | -0.0576 (inactive) | -0.471 (inactive) | 1.18 | -0.142 (inactive) | 0.0575 | 0.333 | 0.131 | 0.124 | 1.59 | 0.0307 | 0.358 | -0.162 (inactive) | 0.419 | 0.842 | -0.247 | -0.0613 | 0.735 | -0.0529
7 | COCCCNC(=O)[C@@H]1c2ccccc2C(=O)N(C2CCCCC2)[C@H]1c1ccc(CO)cc1 | -0.158 | -0.0916 (inactive) | -0.769 (inactive) | -0.285 (inactive) | 2.86 | 0.216 (inactive) | -0.018 | -0.597 | -0.47 | -0.257 | 1.2 | 0.164 | 0.864 | 0.0373 (inactive) | -0.779 | -1.82 | -1.22 | -0.849 | -1.54 | -0.0501
8 | COCC(=C=CC[C@@H](O)c1cccc(OCCO)c1)C[C@@H](O)COCc1ccccc1 | 0.881 | -1.56 (inactive) | -1.53 (inactive) | -0.592 (inactive) | 3.81 | 1.36 (inactive) | 0.217 | 0.748 | 0.0417 | 0.19 | 0.264 | 0.613 | 0.67 | -0.51 (inactive) | 1.4 | 1.19 | -0.623 | 0.416 | -0.267 | 0.717
9 | C=CCC(OC(C)=O)[C@@H]1[C@@H](N(Cc2cc3ccccc3o2)C(=O)Cc2ccc(OC)cc2)c2cc(OCCCO)ccc2N1C(=O)Cc1ccc(OC)cc1 (stereo not given in full) | 0.0873 | -0.484 (inactive) | 0.142 (inactive) | -0.197 (inactive) | 0.0103 | -0.847 (inactive) | -0.0757 | 0.312 | -0.293 | -0.108 | -0.193 | -0.0082 | 0.246 | -0.782 (inactive) | 0.233 | -0.238 | 0.157 | -0.0138 | 0.214 | 1.3
10 | N#Cc1ccc(C(O)C2C=CC3C(=O)NC(=O)C3N2Nc2ccccn2)cc1 (stereo not given) | 0.312 | -1.4 (inactive) | 0.811 (inactive) | -0.657 (inactive) | 1.4 | -0.195 (inactive) | -0.147 | -0.14 | -0.124 | -0.0594 | 0.348 | -0.164 | 0.425 | -0.785 (inactive) | 0.0221 | 0.137 | 0.362 | -0.193 | 0.0057 | 0.921
11 | Cc1ccc(S(=O)(=O)N2[C@@H](c3ccccc3)C(C(=O)O)=CC[C@H]2c2ccc(C#N)cc2)cc1 | 1.21 | -0.143 (inactive) | 0.612 (inactive) | -0.371 (inactive) | 3.39 | -1.5 (inactive) | -0.003 | -0.495 | 0.721 | -0.0238 | 1.16 | 0.543 | 0.864 | -0.0152 (inactive) | 0.888 | 0.379 | 0.0164 | 0.273 | -0.522 | 0.667

— PubChem BioAssay
